Laboratory results published in PubChem BioAssay.
Results filed as inconclusive are left out. Active and inactive are the calls of the source.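 How the source made its calls, unless noted: active means Her2 level under about 52% in both replicate screens, with viability over 70% of control (limit read from the data); inconclusive means Her2 under the limit in one screen only, or viability under 70%; inactive means Her2 level above the set limit.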

Experiments:
[1] = Her2 expression decrease, cell viability multiplex – SKBR3 breast tumor cells, AlphaScreen, ATP viability, primary screen (AID 461); details: SKBR3 Her2 protein level, 18-24 h, measured here: SKBR3 viability, ATP luminescence, at 10 µM;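 on Her2 level: lower value means less Her2 protein in the cells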;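 on viability: percent of carrier control wells set as 100% viability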
[2] = biological target: Receptor tyrosine-protein kinase erbB-2 (Homo sapiens) (UniProt P04626); assay: as above; details: 18-24 h, at 10 µM, stronger effect = lower value
[3] = reduced viability of SK-BR-3 breast cancer cells – cell-based, 24 h, human, pilot screen (AID 572;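 active means viability at or below 10% of carrier control in both of two separate runs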;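 further: compound exposure lasted between 18 and 24 h rather than exactly 24 h; 100% = carrier-treated control wells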); details: SK-BR-3 viability, CellTiter-Glo luminescence, at 10 µM, stronger effect = lower value
[4] = HUVEC growth inhibition – cell-based, human, primary screen (AID 575;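 active means viability at or below 30% in both replicate assays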;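 further: 100% = median of untreated cell wells with 0.1% DMSO on each plate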); details: HUVEC proliferation, CellTiter-Glo luminescence, 72 h; at 10 µM; stronger effect = lower value
[5] = H69AR cell proliferation blockers – human, duplicate replicates, primary screen (AID 580;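 active means viability at or under a set limit in both replicates, limit being median viability minus 3 SD, cut at about 48% in these data, passing the limit was not always enough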;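 further: 100% = mean luminescence of untreated wells and 0% = no signal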); details: H69AR lung tumor cells viability, ATP luminescence, 72 h; at 10 µM; stronger effect = lower value
[6] = MRP1 drug-resistance reversers in H69AR cells – cell-based, doxorubicin co-treatment, pilot screen (AID 601;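 active means viability loss from added drug above about 55%, and viability with drug at most 40%, in both replicates, limit read from the data, passing the limit was not always enough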); details: CellTiter-Glo, 72 h, at 10 µM; for differential viability (reversal): stronger effect = higher value
[7] = yeast transport mutant growth inhibition pilot in 384-well plates, post-Golgi transport modulator project (AID 636; in the data active means inhibition above about 31%); details: absorbance 615 nm, about 18 h, stronger effect = higher value
[8] = growth suppression of yeast trafficking mutant, preliminary HTS, modulators of trafficking downstream of Golgi apparatus project, 1536-format plate, OD 615 nm (AID 637; in the data active means inhibition above about 30%); details: yeast transport mutant growth, absorbance 615 nm, 18 h; stronger effect = higher value
[9] = S. cerevisiae growth inhibition in permissive medium (OD615), pilot counter-assay for S. cerevisiae lifespan shortening project, permissive growth control (AID 705;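 active means growth inhibition above 25% in both replicates, a cutoff set 3 SD above the mean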); details: OD615, 24 h, at 10 µM, stronger effect = higher value
[10] = S. cerevisiae growth inhibition in restrictive medium, OD615, pilot screen, restrictive growth control, yeast lifespan reduction project (AID 706;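 active means growth inhibition above a set limit, 3 SD over mean compound inhibition, in both replicates, cut at about 43% in these data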;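 further: modified DeaD lifespan yeast strain shifted to restrictive glucose medium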); details: OD615, 48 h, at 10 µM, stronger effect = higher value
[11] = doxorubicin toxicity protection in MRP-1 cells – H69AR cells, CellTiter-Glo, duplicate, MRP-1 activator project, pilot screen (AID 807;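 active means viability increase at or above a cutoff of the median across tested compounds plus 3 SD, cut at about 8.5% in these data, passing the limit was not always enough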;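 further: compound pretreatment 18-22 h then 72 h combined with doxorubicin; 0% = doxorubicin alone and 100% = vehicle without doxorubicin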); details: H69AR viability with doxorubicin, CellTiter-Glo luminescence; at 10 µM; stronger effect = higher value
[12] = viability of HCT116 without oncogenic beta-catenin – human colon tumor cells, pilot screen (AID 823;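 active means cell viability at or below a set limit in both duplicate runs, the limit being the all-compound median minus 4 SD, cut at about 23% in these data, passing the limit was not always enough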;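 further: 0% = wells killed by 20 µM Hyamine and 100% = untreated DMSO cell wells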); details: HCT116 beta-catenin knockout viability, CellTiter-Glo, 60 h; at 10 µM; stronger effect = lower value
[13] = viability of PTEN-null HCT116 cells – cell-based, HCT116 clonal line, CellTiter-Glo, pilot screen (AID 824;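 active means viability at or below 27.92% in each of two runs, the all-compound median minus 4 SD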;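 further: 0% = 20 µM Hyamine control and 100% = vehicle cell control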); details: HCT116 PTEN-deleted viability, 60 h, at 10 µM, stronger effect = lower value
[14] = RAM pathway blockade in budding yeast – dse1pr::URA3 reporter, 5-FOA selection, pilot screen (AID 869;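 active means inhibition over a set limit, the all-compound mean plus 3 SD, in both replicate runs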;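 further: 0% = DMSO wells with no growth and 100% = 10 µM 1-NA-PP1 with full growth; RAM network block rescues cells from 5-FOA so hits raise OD615 growth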); details: S. cerevisiae dse1pr::URA3 5-FOA growth, OD615, 2 d; at 10 µM; stronger effect = higher value; strain carries analog-sensitive mutant Cbk1 kinase
[15] = RAM signaling pathway blockade in yeast – S. cerevisiae, Pdr1DBD-CYC8 efflux-inhibited sensitized strain, primary screen (AID 1298;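 active means RAM network inhibition above 8.4% in each of two replicates, 3 SD over the compound average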;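 further: 0% = DMSO untreated cells without growth and 100% = 10 µM 1-NA-PP1 full growth; higher means more yeast growth rescued from 5-FOA killing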); details: S. cerevisiae cbk1-as DSE1-URA3 strain, 5-FOA growth OD615, 2 d; at 50 µM; stronger effect = higher value
[16] = H69AR cells + 2 uM doxorubicin, measured here: viability with 2 uM doxorubicin, stronger effect = lower value
[17] = H69AR cells, compound alone cytotoxicity

Sequence of Receptor tyrosine-protein kinase erbB-2 (Homo sapiens) (P04626 whole entry, looked up): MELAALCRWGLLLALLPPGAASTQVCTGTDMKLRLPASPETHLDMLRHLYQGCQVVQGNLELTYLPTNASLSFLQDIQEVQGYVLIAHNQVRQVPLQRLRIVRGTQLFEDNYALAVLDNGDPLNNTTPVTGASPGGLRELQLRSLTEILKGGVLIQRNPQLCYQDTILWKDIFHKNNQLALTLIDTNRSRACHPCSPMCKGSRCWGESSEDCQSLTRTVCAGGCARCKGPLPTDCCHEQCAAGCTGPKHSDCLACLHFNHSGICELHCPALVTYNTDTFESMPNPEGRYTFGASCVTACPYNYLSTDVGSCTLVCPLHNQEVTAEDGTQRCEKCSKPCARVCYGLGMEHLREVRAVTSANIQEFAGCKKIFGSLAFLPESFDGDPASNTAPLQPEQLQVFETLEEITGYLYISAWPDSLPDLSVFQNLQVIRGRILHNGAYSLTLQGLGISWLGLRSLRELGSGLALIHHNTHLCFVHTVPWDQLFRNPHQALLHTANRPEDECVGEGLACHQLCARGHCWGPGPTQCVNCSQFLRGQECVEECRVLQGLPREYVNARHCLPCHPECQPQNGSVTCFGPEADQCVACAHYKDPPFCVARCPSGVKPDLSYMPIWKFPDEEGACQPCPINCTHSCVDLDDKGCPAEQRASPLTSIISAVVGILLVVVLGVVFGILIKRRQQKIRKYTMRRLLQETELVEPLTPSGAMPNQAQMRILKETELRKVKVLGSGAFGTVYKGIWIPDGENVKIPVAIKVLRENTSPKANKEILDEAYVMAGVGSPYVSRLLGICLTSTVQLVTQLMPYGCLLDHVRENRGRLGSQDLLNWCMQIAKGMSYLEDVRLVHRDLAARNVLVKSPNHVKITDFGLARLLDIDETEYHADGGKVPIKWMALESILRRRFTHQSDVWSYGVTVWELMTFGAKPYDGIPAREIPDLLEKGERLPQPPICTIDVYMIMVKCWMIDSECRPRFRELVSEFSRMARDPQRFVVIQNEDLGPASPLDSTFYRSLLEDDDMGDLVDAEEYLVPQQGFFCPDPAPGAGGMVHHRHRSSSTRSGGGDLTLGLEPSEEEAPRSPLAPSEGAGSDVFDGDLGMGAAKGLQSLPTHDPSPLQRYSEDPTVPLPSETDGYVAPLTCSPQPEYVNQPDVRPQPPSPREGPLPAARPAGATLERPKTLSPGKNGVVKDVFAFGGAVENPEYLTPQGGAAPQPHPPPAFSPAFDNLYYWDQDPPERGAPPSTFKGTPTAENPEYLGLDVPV

SMILES | viability [1] [%] | Her2 level [2] | viability [3] | viability [4] | viability [5] | differential viability (reversal) ([6]; H69AR cells + 2 uM doxorubicin) | viability [6, 16] [%] | viability [6, 17] [%] | inhibition [7] | inhibition [8] | growth inhibition [9] | growth inhibition [10] | viability increase [11] | viability [12] | viability [13] | inhibition [14] | RAM network inhibition [15]
O=C1c2ccccc2C(Nc2cccnc2)N1Cc1ccccc1Cl (stereo not given) | 93 | 91% (inactive) | 93% (inactive) | 94.9% (inactive) | 86.3% (inactive) | -16% (inactive) | 102 | 86.3 | -3.2% (inactive) | -3.5% (inactive) | -5.58% (inactive) | 10.4% (inactive) | -3.57% (inactive) | 102% (inactive) | 99.2% (inactive) | 0.17% (inactive) | 0.57% (inactive)
Cc1noc(C)c1S(=O)(=O)N1CCN(Cc2ccc3c(c2)OCO3)CC1 | 82.5 | 105% (inactive) | 82.5% (inactive) | 96.7% (inactive) | 95.4% (inactive) | 9.66% (inactive) | 85.7 | 95.4 | -0.93% (inactive) | 0% (inactive) | -5.76% (inactive) | 7.12% (inactive) | -0.42% (inactive) | 95.3% (inactive) | 98% (inactive) | 0.725% (inactive) | 8.84% (inactive)
CN(C)CCNc1oc(-c2ccccc2F)nc1C#N | 93 | 94% (inactive) | 93% (inactive) | 87.4% (inactive) | 105% (inactive) | 14.7% (inactive) | 90.3 | 105 | -4.27% (inactive) | 3.77% (inactive) | -13.7% (inactive) | -6.7% (inactive) | 1.17% (inactive) | 107% (inactive) | 107% (inactive) | 1.36% (inactive) | 1.9% (inactive)
CCOCCCNC(=O)C(NC(=O)c1ccccn1)c1ccc(C)cc1 (stereo not given) | 94.5 | 120% (inactive) | 94.5% (inactive) | 104% (inactive) | 106% (inactive) | 8.57% (inactive) | 97.3 | 106 | -2.6% (inactive) | 1.9% (inactive) | -4.42% (inactive) | 1.57% (inactive) | -0.13% (inactive) | 108% (inactive) | 97.3% (inactive) | 0.07% (inactive) | 0.36% (inactive)
O=C(Nc1cnn(Cc2ccc(Cl)cc2Cl)c1)c1noc2c1CCCC2 | 94.5 | 91.5% (inactive) | 94.5% (inactive) | 71.8% (inactive) | 88.2% (inactive) | 2.57% (inactive) | 85.6 | 88.2 | -0.13% (inactive) | -3.17% (inactive) | 2.94% (inactive) | -1.65% (inactive) | -0.32% (inactive) | 94.7% (inactive) | 82.7% (inactive) | 0.895% (inactive) | 4.07% (inactive)
CCN1CCN(c2nc(C)nc3c2sc(=S)n3C)CC1 | 100 | 104% (inactive) | 100% (inactive) | 69.6% (inactive) | 90% (inactive) | -1.33% (inactive) | 91.3 | 90 | -3.73% (inactive) | 0.5% (inactive) | -11.2% (inactive) | -5.22% (inactive) | -2.66% (inactive) | 102% (inactive) | 92.6% (inactive) | 1.04% (inactive) | 1% (inactive)
Cc1cccc(-n2ncc3c(NCc4cccnc4)ncnc32)c1 | 95.5 | 93% (inactive) | 95.5% (inactive) | 99.3% (inactive) | 88% (inactive) | -3.23% (inactive) | 91.2 | 88 | -4.8% (inactive) | 0.5% (inactive) | -8.17% (inactive) | -8.12% (inactive) | -0.52% (inactive) | 89.4% (inactive) | 87.5% (inactive) | 2.54% (inactive) | 2.13% (inactive)
Cc1cn2c(-c3ccc(Cl)cc3)nnc2s1 | 96 | 92.5% (inactive) | 96% (inactive) | 74.7% (inactive) | 95.2% (inactive) | -3.87% (inactive) | 99.1 | 95.2 | -3.87% (inactive) | 4.67% (inactive) | -8.55% (inactive) | 16.2% (inactive) | -0.6% (inactive) | 97.6% (inactive) | 90.3% (inactive) | 2.66% (inactive) | 4.88% (inactive)
CS(=O)(=O)N(Cc1ccco1)CC(O)Cn1c2ccccc2c2ccccc21 (stereo not given) | 93.5 | 71.5% (inactive) | 93.5% (inactive) | 76.8% (inactive) | 80.5% (inactive) | -2.92% (inactive) | 83.4 | 80.5 | -3.9% (inactive) | -4.5% (inactive) | -6.72% (inactive) | -1.61% (inactive) | -4.51% (inactive) | 72.2% (inactive) | 74.5% (inactive) | 1.9% (inactive) | 1.64% (inactive)
CCCNC(=O)CS(=O)(=O)Cc1nc(-c2cccc(OC)c2)oc1C | 86 | 90.5% (inactive) | 86% (inactive) | 109% (inactive) | 87.7% (inactive) | -3.96% (inactive) | 91.7 | 87.7 | -0.53% (inactive) | 8.2% (inactive) | 7.42% (inactive) | -2.08% (inactive) | -0.31% (inactive) | 93.1% (inactive) | 87% (inactive) | 0.365% (inactive) | -0.47% (inactive)
